Inconclusive results are not listed. The source made the active and inactive calls. Calls follow the shape of the dose curve; as a rule, active = well fitted curve in the direction sought with a large enough effect; inconclusive = small, poorly fitted or top-dose-only effect, or another doubt; inactive = no such curve, though single readings can be large; an effect the other way counts as inactive or inconclusive.
Experiments:
[1] = molecular target: Glutathione peroxidase 1 (Homo sapiens) (UniProt P07203); assay: Primary qHTS Assay for Inhibitors of Recombinant Selenoprotein Glutathione Peroxidase 1 (GPX1) (AID 1845191); also: nearly all actives have a fitted effect of over 65% in size; also: potency is read from the fitted curve at half-maximal effect; as to activity, negative = inhibition: % is scaled to controls: 0 for no effect and ±100 for the full control effect
Method in brief: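 GPX1 10 nM, GR 100 nM, GSH 1 mM, NADPH 0.5 mM, CHP 0.5 mM (final). 30-min cpd preincubation, RT. Ex340/Em450 read t=0, t=15 min.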

[2] = molecular target: Phospholipid hydroperoxide glutathione peroxidase GPX4 (Homo sapiens) (UniProt P36969); assay: Primary qHTS Assay for Inhibitors of Recombinant Selenoprotein Glutathione Peroxidase 4 (GPX4) (AID 1845192); also: nearly all actives have a fitted effect of over 65% in size; also: potency is read from the fitted curve at half-maximal effect; as to activity change, negative = inhibition: series mostly up to about 50 µM; % is scaled to controls: 0 for no effect and ±100 for the full control effect
Method in brief: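 qHTS, GR-coupled: GPX4 200 nM + cpd 30 min RT → GSH 1 mM, NADPH 0.5 mM, GR 100 nM → CHP 0.5 mM start; fluor 340/450 at t0 and t15 min; no-enzyme wells as control.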

[3] = molecular target: Luciferin 4-monooxygenase (Photinus pyralis) (UniProt P08659); assay: Primary firefly luciferase (FLuc) qHTS assay for identification of artifact compounds. (AID 1845220); also: nearly all actives have a fitted effect of over 60% in size;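 as to activity change, negative = inhibition: series mostly up to about 54 µM; plate controls were DMSO vehicle for no effect and no enzyme for full effect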
Method in brief: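 In this counter-screen for luciferase artifacts, test compounds met substrate (10 uM each luciferin and ATP) before 10 nM enzyme started the reaction. Light output was measured 5 min later.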

[4] = Primary fluorescence-based thiol-reactive (MSTI) qHTS assay for identification of artifact compounds. (AID 1845221); also: nearly all actives have a fitted effect of over 65% in size; also: potency is read from the fitted curve at half-maximal effect;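 as to activity change, negative = thiol reactive: series mostly up to about 54 µM; thiol-reactive compounds lower the probe fluorescence signal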
Method in brief: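 One-hour, room-temperature, dark incubation of compound with 4 uM MSTI in PBS (pH 7.4, 2% DMSO) precedes a fluorescence read at 525 nm excitation, 598 nm emission; Hill-equation fitting yields concentration-response values.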

[5] = test system: Nanoluciferase (engineered Oplophorus gracilirostris luciferase); assay: Primary Nanoluciferase (NLuc) qHTS assay for identification of artifact compounds. (AID 1845222); also: potency is read from the fitted curve at half-maximal effect;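 as to activity, negative = inhibition: NLuc secreted into diluted conditioned medium of S16 cells; series mostly up to about 54 µM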
Method in brief: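 Using secreted nanoluciferase in S16 culture medium (0.22 um filtered, 1:55 dilution), compounds were preincubated 15 min at RT. Signal was generated with Nano-Glo reagent (1:100) over 5 min.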

[6] = Primary redox qHTS assay for identification of artifact compounds. (AID 1845223);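 also: 0% = DMSO and 100% = reference compound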
Method in brief: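 Redox-cycling detection via DTT (250 uM final) oxidation coupled to Amplex Red (25 uM)/HRP (250 mU/mL) in HBSS. 15 min preincubation plus 30 min after DTT, room temperature. Ex/Em 525/598 nm; 4-parameter Hill fit against DMSO and 10 uM DA3003.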

Chain of Phospholipid hydroperoxide glutathione peroxidase GPX4 (Homo sapiens) (P36969 whole entry, looked up): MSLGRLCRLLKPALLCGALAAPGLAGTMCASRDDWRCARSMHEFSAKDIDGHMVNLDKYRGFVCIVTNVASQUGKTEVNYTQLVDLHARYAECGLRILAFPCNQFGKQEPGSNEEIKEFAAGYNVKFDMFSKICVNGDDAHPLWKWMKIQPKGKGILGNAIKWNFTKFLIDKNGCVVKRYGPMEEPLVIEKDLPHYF
Chain of Glutathione peroxidase 1 (Homo sapiens) (P07203 whole entry, looked up): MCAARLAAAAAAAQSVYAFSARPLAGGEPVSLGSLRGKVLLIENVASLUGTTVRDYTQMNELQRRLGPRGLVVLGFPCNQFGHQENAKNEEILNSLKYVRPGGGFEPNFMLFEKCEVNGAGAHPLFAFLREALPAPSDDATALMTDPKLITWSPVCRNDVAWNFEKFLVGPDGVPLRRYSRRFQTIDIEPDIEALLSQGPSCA

CC(C)[C@H]1CC[C@@]2(O)COC(=O)[C@H]2[C@@H]1/C=C(\CO)C(=O)O
inactive: Potency [1] | Potency [2] | Potency [3] | Potency [4] | Potency [5] | Potency [6]

COC(=O)CC(O)C1OC(c2ccccc2)C(O)C1O (stereo not given)
inactive: Potency [1] | Potency [2] | Potency [3] | Potency [5] | Potency [6]
active: Potency [4] 8.44 µM

COc1c2c(c(CO)c3c1C(=O)OC3)OC1(C)CCC3(O)C(C)(C)OC(=O)CCC3(C)C1C2 (stereo not given)
inactive: Potency [1] | Potency [2] | Potency [3] | Potency [4] | Potency [5] | Potency [6]

O=C(/C=C\c1ccc(O)cc1)N[C@@H](Cc1ccc(O)cc1)C(=O)O
active: Potency [4] 6.56 µM
inactive: Potency [1] | Potency [2] | Potency [3] | Potency [5] | Potency [6]

CCn1cc(NC(=S)Nc2cc(Cl)ccc2OC)c(C(N)=O)n1
inactive: Potency [1] | Potency [2] | Potency [3] | Potency [4] | Potency [5] | Potency [6]

Cc1noc(-c2ccc(-c3ccc(CC(=O)O)cc3)cc2)c1NC(=O)O[C@H](C)c1ccccc1
inactive: Potency [1] | Potency [2] | Potency [3] | Potency [4] | Potency [6]
active: Potency [5] 10.7 µM

CC/C=C\C/C=C\C/C=C\CCCCCCCC(=O)OCC(O)COC1OC(CO)C(O)C(O)C1O (stereo not given)
inactive: Potency [1] | Potency [2] | Potency [3] | Potency [4] | Potency [5] | Potency [6]

OCc1ccc(O[C@@H]2O[C@H](CO)[C@@H](O)[C@H](O)[C@H]2O)cc1
inactive: Potency [1] | Potency [2] | Potency [3] | Potency [4] | Potency [5] | Potency [6]

CC[C@@H](O)C[C@@H]1C(C)=C[C@@H]2CCCC[C@@H]2[C@@]1(C)C(=O)O
inactive: Potency [1] | Potency [2] | Potency [3] | Potency [4] | Potency [5] | Potency [6]

COC1/C=C/C(C)(O)C(SCC(N)C(=O)O)CC(=O)OC(C)C(C)CC/C=C/1C (stereo not given)
inactive: Potency [1] | Potency [2] | Potency [3] | Potency [4] | Potency [5] | Potency [6]

C[C@H](C/C=C/C(C)(C)O)[C@H]1CC[C@@]2(C)[C@@H]3[C@@H](O[C@@H]4O[C@H](CO)[C@@H](O)[C@H](O)[C@H]4O)C=C4C(CC[C@H](O)C4(C)C)[C@]3(C=O)CC[C@]12C (stereo not given in full)
inactive: Potency [1] | Potency [2] | Potency [3] | Potency [4] | Potency [5] | Potency [6]

COc1ccc(CN2C(=O)C(=O)c3cc(S(=O)(=O)N4CCC[C@H]4COc4cccnc4)ccc32)cc1
active: Potency [1] 22.7 µM | Potency [2] 25.5 µM
inactive: Potency [3] | Potency [4] | Potency [5] | Potency [6]

CC1COC2(OC3CC4C5CC(O[C@@H]6O[C@H](C)[C@@H](O[C@@H]7O[C@@H](C)[C@H](O)[C@@H](O)[C@H]7O)[C@H](O)[C@H]6O)C6CC(O)CCC6(C)C5CCC4(C)C3C2C)C(O)C1 (stereo not given in full)
inactive: Potency [1] | Potency [2] | Potency [3] | Potency [4] | Potency [5] | Potency [6]

CC1OC(O[C@H]2CC[C@@]3(C)C(CC[C@]4(C)C3CC=C3C5CC(C)(C)CC[C@]5(C(=O)OC5OC(CO)C(OC6OC(COC7OCC(O)C(O)C7O)C(O)C(O)C6O)C(O)C5O)CC[C@]34C)C2(C)C)C(O)C(O)C1OC1OCC(OC2OCC(O)C(O)C2O)C(O)C1O (stereo not given in full)
inactive: activity, negative = inhibition [1] -21.4% [at 9.52 µM] | activity change, negative = inhibition [2] -7.3% [at 9.73 µM] | activity change, negative = inhibition [3] -3.25% [at 11.6 µM] | activity change, negative = thiol reactive [4] 94.7% [at 11.5 µM] | activity, negative = inhibition [5] 0% [at 11.6 µM] | redox activity (% of DA3003) [6] 16.2% [at 11.5 µM]

CCN(CC)CCN(Cc1ccc(-c2ccc(C(F)(F)F)cc2)cc1)C(=O)Cn1c(SCc2ccc(F)cc2)nc(=O)c2c1CCC2
inactive: Potency [1] | Potency [2] | Potency [3] | Potency [4] | Potency [5] | Potency [6]

CCCC(=O)C1CCN(c2ncnc3c2CN(C(=O)c2ccc(-c4ccccc4)cc2)CC3)CC1
inactive: Potency [1] | Potency [2] | Potency [3] | Potency [4] | Potency [5] | Potency [6]

CCC(=O)O[C@H]1C(C)(C)[C@H]([C@@H](O)C(=O)OC)[C@]2(C)C(=O)[C@@]1(O)[C@H]1O[C@]13C1CC(=O)O[C@@H](c4ccoc4)[C@]1(C)CCC32 (stereo not given in full)
inactive: Potency [1] | Potency [2] | Potency [3] | Potency [4] | Potency [5] | Potency [6]

CC(=O)O[C@H]1[C@H](O[C@H]2[C@@H]3C=CO[C@@H](O[C@@H]4O[C@H](CO)[C@@H](O)[C@H](O)[C@H]4O)[C@@H]3[C@@]3(CO)O[C@@H]23)O[C@@H](C)[C@H](OC(=O)/C=C/c2ccccc2)[C@H]1OC(=O)/C=C/c1ccccc1
inactive: Potency [1] | Potency [2] | outcome [3] inactive [at 11.6 µM] | activity change, negative = thiol reactive [4] 2.44% [at 11.5 µM] | activity, negative = inhibition [5] 2.49% [at 11.6 µM] | redox activity (% of DA3003) [6] 5.63% [at 11.5 µM]

CCOc1ccc(S(=O)(=O)n2c(C)nc3ccccc32)cc1
inactive: Potency [1] | Potency [2] | Potency [3] | Potency [4] | Potency [5] | Potency [6]

CC(C)C[C@H](CC(=O)NO)C(=O)N[C@H](C(=O)N[C@@H](C)C(=O)NCCN)C(C)(C)C
inactive: activity, negative = inhibition [1] -2.8% [at 9.52 µM] | activity change, negative = inhibition [2] -8.26% [at 9.73 µM] | activity change, negative = inhibition [3] -1.85% [at 11.6 µM] | activity change, negative = thiol reactive [4] 1.54% [at 11.5 µM] | activity, negative = inhibition [5] 2.44% [at 11.6 µM] | redox activity (% of DA3003) [6] 0.177% [at 11.5 µM]

From PubChem BioAssay (NCATS)
